The results in this text go back to the supplement of paper PMC10338343.

± gives the standard deviation.

The subject of this experiment is EfPiwi piRISC loaded with piRNA #1 (26 nt). Kind of experiment: pre-steady-state target cleavage rate (min^-1); auxiliary factor: 500 nM Ephydatia muelleri Gtsf1; guide: piRNA #1 5'p-UGAGGUAGUAGGUUGUAUAGUAUCCA; MIWI and MILI are mouse PIWI proteins and EfPiwi is from a freshwater sponge; tags in brackets are library labels; higher = faster piRNA-guided slicing of the target. As for the experimental part:
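Cleave-'n-Seq: a library of target RNAs (target site in constant flanks) at […] was incubated with 1 nM active freshwater sponge Ephydatia fluviatilis Piwi piRISC (synthetic 5'-monophosphorylated piRNA guide) with or without 500 nM EmGtsf1 at 33 °C for 1 min to 16 h. Uncleaved targets were sequenced and the pooled three trials fitted to a burst-and-steady-state model to give the pre-steady-state cleavage rate (min^-1). Sequence is the target site only. Fits with R² ≤ 0 are excluded.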
For GGAGUGGACUACUAUACAACCUACUACCUCA, the “pre-steady-state target cleavage rate” value worked out at 0.0107 ± 0.0041.

Take GGAGACUAUACUAUACAACCUACUACCUCA: the “pre-steady-state target cleavage rate” value worked out at 0.0352 ± 0.014.

For GGAGUGGAUACUAUACCAACCUACUACCUCA, the “pre-steady-state target cleavage rate” value turned out to be 0.0596 ± 0.021.

As for GGAGACCUUACUAUACUACCUACUACCUCA, the “pre-steady-state target cleavage rate” value was determined as 0.00739 ± 0.0039.

Take GGAGUGGUAACUAUACAACCUACUACCUCA: the “pre-steady-state target cleavage rate” value stood at 0.0157 ± 0.0069.

With GGAGAGGAUAACUAUACAACCUACUACCUCA, the “pre-steady-state target cleavage rate” value amounted to 0.104 ± 0.039.

For “GGAGACCUAUGAUUACAACCUACUACCUCA [g2:g17:cont:t1A]”, the “pre-steady-state target cleavage rate” value turned out to be 0.00451 ± 0.0032.

GGAGAGGAUUCUAUACAACGUACUACCUCA: the “pre-steady-state target cleavage rate” value was 0.00249 ± 0.0021.

In the case of GGAGACCUUUGAAUACAACCUACUACCUCA, the “pre-steady-state target cleavage rate” value was 0.00525 ± 0.0038.

GGAGACCAUACUAUACAUCGUACUACCUCA: the “pre-steady-state target cleavage rate” value was found to be 0.0027 ± 0.0021.

As for GGAGAGGAUACAUAACAACCUACUACCUCA, the “pre-steady-state target cleavage rate” value worked out at 0.00445 ± 0.004.

Take GGAGUGGAUACUAUUCAACCUACAACCUCA: the “pre-steady-state target cleavage rate” value is 0.00255 ± 0.0022.

As for GGAGAGAGAUACUAUACAACCUACUACCUCA, the “pre-steady-state target cleavage rate” value came to 0.159 ± 0.057.

For GGAGAGGAUACUAUACACCUACUACCUCA, the “pre-steady-state target cleavage rate” value is 0.0984 ± 0.042.

Consider GGAGUGGAUACUAUACAACCAACUACGUCA, for which the “pre-steady-state target cleavage rate” value is 0.00367 ± 0.0011.

With GGAGACCUUACUAUACAACCUACUACCUGCA, the “pre-steady-state target cleavage rate” value came to 0.00419 ± 0.0031.

For the sequence GGAGACCUAUCUACACAACCUACUACCUCA, the “pre-steady-state target cleavage rate” value was 0.00358 ± 0.0034.

Consider GGAGUGGAUAGUAUACAACCUACUACCUGA, for which the “pre-steady-state target cleavage rate” value was found to be 0.00315 ± 0.0017.

Turning to GGAGUGGAUACUAUCAACCUACUACCUCA, the “pre-steady-state target cleavage rate” value turned out to be 0.0872 ± 0.035.

GGAGACCUAUGAUAACAAGGAACUACCUCA: the “pre-steady-state target cleavage rate” value was less than 0.0001.

For GGAGACCUGACUAUACAACCUACUACCUCA, the “pre-steady-state target cleavage rate” value is 0.0243 ± 0.01.

In the case of GGAGACGAUACUAUACUACCUACUACCUGA, the “pre-steady-state target cleavage rate” value turned out to be 0.00446 ± 0.0021.

Take GGAGAGGAACUAUACAACCUACUACCUCA: the “pre-steady-state target cleavage rate” value worked out at 0.00746 ± 0.0049.

As to GGAGAGGAUACUAUACGACCUACUACCUCA, the “pre-steady-state target cleavage rate” value was 0.117 ± 0.05.

As for GGAGUGGAUGACUAUACAACCUACUACCUCA, the “pre-steady-state target cleavage rate” value came to 0.00475 ± 0.0037.

For the sequence GGAGACCAUACUAUACAACGUACUAGCUCA, the “pre-steady-state target cleavage rate” value came to 0.00358 ± 0.0035.

Consider GGAGAGGAUACUUUACAACCUACUACGUCA, for which the “pre-steady-state target cleavage rate” value turned out to be 0.00296 ± 0.0023.

In the case of “GGAGACGAUACUAUACAACCUACUACCUCC [g2:g24:cont:t1C]”, the “pre-steady-state target cleavage rate” value is 0.0508 ± 0.017.

On to GGAGACGAUACUAGACAACCUACUACCUCA, for which the “pre-steady-state target cleavage rate” value is 0.00452 ± 0.0029.

Consider GGAGACCUUACUAUACAAGCUACUACCUCA, for which the “pre-steady-state target cleavage rate” value stood at 0.00386 ± 0.002.

For GGAGAGGAUACUAUACAACCUACUACCGUCA, the “pre-steady-state target cleavage rate” value turned out to be 0.00833 ± 0.0032.

GGAGACGAUACUAGUACAACCUACUACCUCA: the “pre-steady-state target cleavage rate” value was 0.0047 ± 0.0025.

For the sequence GGAGUGGAUACUAUACAACGUUCUACCUCA, the “pre-steady-state target cleavage rate” value stood at 0.00461 ± 0.0022.

With GGAGACCUAACUAUACAACCUACUACGAGA, the “pre-steady-state target cleavage rate” value is 0.00515 ± 0.0032.

In the case of GGAGACCUAUCAUAUACAACCUACUACCUCA, the “pre-steady-state target cleavage rate” value was found to be 0.0103 ± 0.0048.

GGAGACCAUACUAUACAAUCUACUACCUCA: the “pre-steady-state target cleavage rate” value stood at 0.00847 ± 0.004.

With GGAGACCUUACUAUACAACCUACUACACUCA, the “pre-steady-state target cleavage rate” value was 0.0028 ± 0.0026.

With GGAGACCUAACUAUACAACCUACUAGCUCA, the “pre-steady-state target cleavage rate” value stood at 0.00459 ± 0.0036.

On to GGAGUGGAUACUAUACAUCCUACUACCACA, for which the “pre-steady-state target cleavage rate” value stood at 0.00415 ± 0.0017.

Turning to GGAGAGGAAACUAUACAUCCUACUACCUCA, the “pre-steady-state target cleavage rate” value is 0.00711 ± 0.0026.
